# Assay results reported in PubChem BioAssay (NCATS).
# Values joined by “and” are separate entries in the source; they are usually repeats but may differ in a detail not shown here. Identical values can stand only once. Results filed as inconclusive are left out. A call without a number means that no potency is given here. Active and inactive are the calls of the source. Unless noted, calls follow the shape of the dose curve; as a rule, active = well fitted curve in the direction sought with a large enough effect; inconclusive = small, poorly fitted or top-dose-only effect, or another doubt; inactive = no such curve, though single readings can be large; an effect the other way counts as inactive or inconclusive.
# Legend:
# [1] = Cell Viability - BJ (AID 421; calls by dose curve;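 also: potency is read from the fitted curve at half-maximal effect; cells exposed to compound for 40 hours at 37 °C before readout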); conditions: BJ fibroblast viability, qHTS
# How it was run: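 Cytotoxicity in human BJ foreskin fibroblasts is scored as loss of cellular ATP after a 40-hour exposure, measured by luciferase luminescence. Controls are DMSO and 100 uM tamoxifen.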
# [2] = Cell Viability - HepG2 (AID 433; calls by dose curve;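 also: potency is read from the fitted curve at half-maximal effect; potency for ATP loss meaning cytotoxicity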); conditions: qHTS
# How it was run: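 HepG2 cells, 1500 per well, treated 40 hr at 37 °C in complete medium; viability from intracellular ATP by CellTiter-Glo luminescence. Normalized to DMSO and 100 uM tamoxifen; AC50 from Hill fit of qHTS concentration-response.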
# [3] = Cell Viability - SK-N-SH (AID 435; calls by dose curve;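 also: potency is read from the fitted curve at half-maximal effect; compound exposure lasted 40 h at 37 °C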); conditions: SK-N-SH neuroblastoma cell viability qHTS
# How it was run: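 SK-N-SH neuroblastoma cells (1500/well) treated 40 h at 37 °C in complete medium; viability read as cellular ATP by CellTiter-Glo luminescence. Normalized to DMSO and 100 uM tamoxifen; AC50 from Hill fits of qHTS concentration-response.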
# [4] = target: Mitogen-activated protein kinase 10 (Mus musculus) (UniProt Q61831); test: JNK3 AlphaScreen Assay (AID 530; active = well fitted curve in either direction with a large enough effect, not every such curve was filed as active;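 also: kinase came from lysate of stimulated human HepG2 cells; signal reports phosphorylation of biotinylated GST-cJun 1-79 at Ser73 with 10 µM ATP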)
# How it was run: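 Biotinylated GST-cJun(1-79) served as substrate for JNK3 in HepG2 lysates stimulated with IL-1beta and TNF-alpha. ATP was 10 uM final, pH 7.6. Ser73 phosphorylation was quantified by AlphaScreen (680 nm excitation).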
# [5] = Cell Viability - HUV-EC-C (AID 542); also: nearly all actives have a fitted effect of over 35% in size
# How it was run: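 Concentration-dependent ATP loss in HUV-EC-C cells is the measure. Exposure lasts 40 hr at 37 °C; luminescence follows CellTiter-Glo addition, and Hill fits give AC50.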
# [6] = Cell Viability - Renal Proximal Tubule (AID 545); conditions: renal proximal tubule cells viability; at 91.7 µM (top of the series), primary cells of rat origin unless noted; also: nearly all actives have a fitted effect of over 40% in size
# How it was run: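 Rat renal proximal tubule primary cells, 1000/well, exposed to compounds for 40 hr at 37 °C in complete medium; cellular ATP read by CellTiter-Glo luminescence. AC50 from concentration-response fitted with standard Hill equation.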
# [7] = Cell Viability - Mesenchymal (AID 546);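 also: cells exposed to compound for 40 hours before reading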
# How it was run: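 In this qHTS cytotoxicity format, glomerulus-derived human mesenchymal kidney cells received compound for 40 hr, then luciferase-based ATP quantitation. Concentration-response data were fitted with the Hill equation.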
# [8] = Cellular Toxicity (caspase-3) HepG2 (AID 654);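 also: cells exposed to compound for 16 hours before reading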
# How it was run: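 Concentration-response AC50 values reflect caspase-3/7 induction in HepG2 cells after 16 hours of compound exposure, quantified by luminescence from liberated aminoluciferin and referenced to 100 uM tamoxifen as full stimulation.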
# [9] = Cellular Toxicity (caspase-3) Jurkat (AID 655); conditions: Jurkat caspase-3 activation, luminescence, DMSO = 0%, tamoxifen = 100%; at 92.2 µM (top of the series);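 also: cells exposed to compound for 16 h at 37 °C before reading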
# How it was run: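 Jurkat cells (5000/well) in complete medium exposed 16 h at 37 C; caspase-3/7 activity read by Caspase-Glo luminescence after 20 min at room temperature. Normalized to DMSO and 100 uM tamoxifen; AC50 from Hill fits.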
# [10] = Cellular Toxicity (caspase-3) HUV-EC-C (AID 656)
# How it was run: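 HUV-EC-C cells (1000/well) in complete medium, compound-treated 16 h at 37 °C; caspase-3/7 activity read by Caspase-Glo 3/7 luminescence. Normalized to DMSO (basal) and 100 uM tamoxifen (100%); AC50 from Hill-equation concentration-response fits.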
# [11] = Cellular Toxicity (caspase-3) SHSY5Y (AID 657)
# How it was run: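 SH-SY5Y human neuroblastoma cells, 1500/well, exposed to compound for 16 hours at 37 °C in complete medium. Caspase-3/7 activity read by Caspase-Glo luminescence after 1 hr at room temperature, normalized to DMSO and 10 uM staurosporine; AC50 from Hill fit.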
# [12] = Cellular Toxicity (caspase-3) BJ (AID 658)
# How it was run: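 Plated BJ cells (1000/well) rested 5 hr, received compound for 16 hr at 37 °C, then Caspase-Glo 3/7 reagent for 1 hr at room temperature before luminescence reading.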
# [13] = Cellular Toxicity (caspase-3) MRC-5 (AID 659)
# How it was run: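 Apoptosis readout in MRC-5 cells: luciferase light generated after caspase 3/7 cleaves a peptide-aminoluciferin substrate, measured post 16 hr compound incubation at 37 °C.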
# [14] = Cellular Toxicity (caspase-3) Mesangial (AID 660);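 also: cells exposed to compound for 16 h before the caspase read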
# How it was run: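 AC50 values come from Hill-equation fits of caspase 3/7 activation, measured as Caspase-Glo luminescence in human glomerular mesangial cells exposed to compound for 16 h at 37 °C; 100% set by 100 uM tamoxifen.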
# [15] = Cellular Toxicity (caspase-3) SK-N-SH (AID 661)
# How it was run: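 Apoptosis readout in SK-N-SH neuroblastoma: Caspase-Glo 3/7 luminescence following 16 hr treatment in complete culture medium. Normalization used DMSO and 10 uM staurosporine controls.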
# [16] = Cellular Toxicity (caspase-3) H-4-II-E (AID 663);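 also: cells exposed to compound for 16 hr before readout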
# How it was run: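 Caspase 3/7 activation measured in H-4-II-E cells in complete culture medium after 16 hr treatment at 37 °C, using luciferase-coupled substrate readout; AC50 values come from Hill-equation fits of normalized concentration-response data.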
# [17] = Cellular Toxicity (caspase-3) Renal Proximal Tubule (AID 667); conditions: renal proximal tubule cells; at 91.7 µM (top of the series), primary cells freshly taken from rat, solvent-only wells 0%, staurosporine 100% unless noted;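 also: cells exposed to compound for 16 hours at 37 °C before detection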
# How it was run: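 Freshly isolated primary rat kidney proximal tubule cells, 1000/well, treated 16 hr at 37 °C, then Caspase-Glo 3/7 luminescence after 1 hr. Normalized to DMSO and 10 uM staurosporine; AC50 from Hill fit.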
# [18] = qHTS assay for small molecule antagonists of retinoid X receptor alpha signaling (AID 588546; active = well fitted inhibition curve with a large enough effect in the signal ratio, with a control signal flat, not every such curve was filed as active; the % refers to the signal ratio;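 also: cells stimulated with 9-cis-retinoic acid as agonist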); conditions: HEK293T RXRa-UAS-bla, beta-lactamase ratio, antagonist mode; measured here: W530 green channel, cytotoxicity proxy
# How it was run: (§1)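 Beta-lactamase reporter inhibition, read as CCF4 fluorescence ratio (ex 405, em 460/530 nm) after 2 h at RT. HEK293T UAS-bla cells, 2500/well, were stimulated with 9-cis-RA at 500 or 100 nM final alongside test compound for 18 h at 37 C.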
# [19] = target: Retinoic acid receptor RXR-alpha (Homo sapiens) (UniProt P19793); test: as above; conditions: HEK293T RXRa-UAS-bla, beta-lactamase ratio, antagonist mode
# How it was run: as §1
# Retinoic acid receptor RXR-alpha (Homo sapiens), sequence (P19793 whole entry, looked up): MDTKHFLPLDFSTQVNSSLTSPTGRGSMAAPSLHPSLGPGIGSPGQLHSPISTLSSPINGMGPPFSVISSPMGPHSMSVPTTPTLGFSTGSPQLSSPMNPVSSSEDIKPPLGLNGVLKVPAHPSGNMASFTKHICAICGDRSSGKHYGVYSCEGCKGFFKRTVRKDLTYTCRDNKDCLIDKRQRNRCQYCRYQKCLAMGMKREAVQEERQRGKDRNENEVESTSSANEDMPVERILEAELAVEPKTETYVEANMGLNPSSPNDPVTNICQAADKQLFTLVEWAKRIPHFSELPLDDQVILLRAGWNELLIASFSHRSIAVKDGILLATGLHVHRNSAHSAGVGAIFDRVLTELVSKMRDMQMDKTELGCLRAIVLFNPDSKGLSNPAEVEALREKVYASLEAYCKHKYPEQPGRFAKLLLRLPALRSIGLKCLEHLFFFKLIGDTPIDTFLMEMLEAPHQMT
SMILES,Potency [1],Potency [2],Potency [3],outcome [4],Potency [5],"activity change, negative = cytotoxicity [6]",outcome [7],outcome [8],caspase-3 activation [9],outcome [10],outcome [11],outcome [12],outcome [13],outcome [14],outcome [15],outcome [16],caspase-3 activation [17],max response [18],max response [19]
C=C(Cl)Cl,> 92 µM (inactive),> 92 µM (inactive),> 92 µM (inactive),inactive,inactive,-2.22% (inactive),inactive,inactive,0.59% (inactive),inactive,inactive,inactive,inactive,inactive,inactive,inactive,1.42% (inactive),-3.44%,-1.27% (inactive)
C=CCOC(C)=O,> 92 µM (inactive),> 92 µM (inactive),> 92 µM (inactive),inactive,inactive,-1.33% (inactive),inactive,inactive,0.277% (inactive),inactive,inactive,inactive,inactive,inactive,inactive,inactive,-7.63% (inactive),-2.08%,2.59% (inactive)
CC(O)CCl (centres undefined),> 92 µM (inactive),> 92 µM (inactive),> 92 µM (inactive),inactive,inactive,-0.642% (inactive),inactive,inactive,1.88% (inactive),inactive,inactive,inactive,inactive,inactive,inactive,inactive,7.82% (inactive),-12.9% and -6.32%,-5.06% (inactive) and 5.36% (inactive)
O=C(Cl)C(Cl)(Cl)Cl,> 92 µM (inactive),> 92 µM (inactive),> 92 µM (inactive),inactive,inactive,0.33% (inactive),inactive,inactive,3.49% (inactive),inactive,inactive,inactive,inactive,inactive,inactive,inactive,-1.87% (inactive),2.3%,2.98% (inactive)
CCOP(=S)(OCC)SCSC(C)(C)C,> 92 µM (inactive),> 92 µM (inactive),> 92 µM (inactive),inactive,inactive,1.14% (inactive),inactive,inactive,-0.764% (inactive),inactive,inactive,inactive,inactive,inactive,inactive,inactive,-0.898% (inactive),-10.4% and -6.52%,-12% (inactive) and 0.279% (inactive)
C=CC(=O)OCC,> 92 µM (inactive),> 92 µM (inactive),> 92 µM (inactive),inactive,inactive,0.0849% (inactive),inactive,inactive,-0.667% (inactive),inactive,inactive,inactive,inactive,inactive,inactive,inactive,-0.996% (inactive),-8.36%,4.16% (inactive)
C=CC(N)=O,> 92 µM (inactive),> 92 µM (inactive),> 92 µM (inactive),inactive,inactive,6.17% (inactive) and -0.476% (inactive),inactive,inactive,0.421% (inactive) and 0.897% (inactive),inactive,inactive,inactive,inactive,inactive,inactive,inactive,6.41% (inactive) and -1% (inactive),-10.1% and 0.0016% and -8.94%,17% (inactive) and -9.44% (inactive) and -5.75% (inactive)
CC(C)CN1CCCC2(CCN(C(=O)Oc3ccccc3)CC2)C1,,,,inactive,,,,,,,,,,,,,,,
